This is an account of results in PubChem BioAssay (NCATS).

Each structure is given as a SMILES string. A number with no mark means an inactive call. Results filed as inconclusive are left out. Active and inactive are the calls of the source. Unless noted, calls come from the whole dose curve; as a rule, active = well fitted curve in the direction sought with a large enough effect; inconclusive = small, poorly fitted or top-dose-only effect, or another doubt; inactive = no such curve, though single readings can be large; an effect the other way counts as inactive or inconclusive.

Test [1] can be described thus: qHTS assay for measurement of the activity of small molecule inhibitors on Zika virus induced Caspase-3 activity in human iPSC derived neural progenitor cells (hNPCs) (AID 1224857). Note: % of control where 0% means no effect; nearly all actives have a fitted effect of over 65% in size. In a few lines: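 Caspase-3/7 induction by a 6-hour ZIKV infection was quantified with a luminescent Caspase-Glo 3/7 reagent incubated 30 minutes at room temperature. Compounds were preincubated with hNPCs for 1 hour; inhibition was calculated against uninfected and infected control wells.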
For orientation: qHTS replaces the single test concentration by a dilution series.

Test [2] in a line: qHTS assay for measurement of the activity of small molecule inhibitors on Zika virus induced Caspase-3 activity in human astrocytoma cells (AID 1224859).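 Note: plate controls were ZIKV-infected untreated cells for no effect and uninfected cells for full effect.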 In a few lines: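 In SNB-19 cells plated at 250 cells/well and grown 16-20 h, compounds were applied 1 h before ZIKV (2 FFU/cell). Six hours later caspase-3/7 luminescence was recorded.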
Test [3] in a line: qHTS assay to identify small molecule inhibitors of chordoma cells - UCH-2 (AID 1259356). Note: series mostly up to about 46 µM; % is set by controls: 0 for no effect and ±100 for the full control effect.
Test [4] in a line: Identifying Small Molecule Inhibitors of Pancreatic Cancer Stem Cells (A2780, Spheroid) (AID 1259357).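 Note: potency is the fitted concentration of half-maximal effect; compound exposure lasted 48 h before the ATP luminescence read.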 Conditions: A2780 spheroid viability. In a few lines:
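Monolayer and spheroid cultures are compared. Spheroids form over 14 days in stem cell medium on hydrogel-coated low-attachment plates, then are exposed to compound for 48 h before CellTiter-Glo luminescence.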

Test [5] is described as follows: Identifying Small Molecule Inhibitors of Pancreatic Cancer Stem Cells (A278, Adherent) (AID 1259361). Note: nearly all actives have a fitted effect of over 35% in size. In a few lines:
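Cytotoxicity read by CellTiter-Glo luminescence after 48 h compound exposure at 37C; percent activity scaled between DMSO-treated cells and cell-free wells. Spheroid formats used cells pre-formed 14 days in stem cell media on hydrogel.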

A short description of test [6]: Identifying Small Molecule Inhibitors of Pancreatic Cancer Stem Cells (Panc1, Adherent) (AID 1259362).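 Note: compound exposure lasted 48 h before the viability read; plate controls were DMSO-treated cells for no effect and cell-free media wells for full effect.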 In a few lines:
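Luminescent ATP readout (CellTiter-Glo) quantifies surviving cells after a 48 h drug incubation. Normalization uses DMSO wells as no inhibition and media-only wells as full inhibition; bortezomib served as positive control.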

Test [7] can be described thus: P-glycoprotein substrates identified in KB-8-5-11 adenocarcinoma cell line, qHTS therapeutic library screen (AID 1346987). Note: nearly all actives have a fitted effect of over 65% in size. Note: potency is the fitted concentration of half-maximal effect. A digest of the protocol: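 KB-8-5-11: colchicine-selected sub-line of KB-3-1 over-expressing P-gp; assay medium lacked colchicine. 72 h drug exposure at 37 degree C, CellTiter-Glo.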
Test [8] in a line: Natriuretic polypeptide receptor (hNpr1) antagonism - Pilot counterscreen GloSensor control cell line (AID 1347045; calls by dose curve; note: potency is the fitted concentration of half-maximal effect). In a few lines: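 HEK293 cells carrying the GloSensor cGMP sensor (GIP/pGS-40F) were loaded with 2% GloSensor reagent for 2 h, exposed to compounds for 30 min, and then stimulated with 50 uM sodium nitroprusside for 20 min at room temperature.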
On the technique in general: The purpose of a counterscreen is to sort out artefacts and off-target activity.

In test [9] the target is Atrial natriuretic peptide receptor 1 (Homo sapiens) (UniProt P16066). Put plainly: Natriuretic polypeptide receptor (hNpr1) antagonism - Pilot screen (AID 1347049; calls by dose curve;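 note: agonist-evoked cGMP luminescence read 20 min after hNppA addition; series mostly up to about 58 µM; % is set by controls: 0 for no effect and ±100 for the full control effect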). In a few lines: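 Readout is cGMP-driven firefly luciferase luminescence in HEK293 cells carrying hNpr1 and a PDE5-domain GloSensor, read before and 20 min after 0.1 nM hNppA stimulation. Cells had 2% substrate reagent for 2 h and test compound for 30 min.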

Test [10] deals with Atrial natriuretic peptide receptor 2 (Homo sapiens) (UniProt P20594). Put plainly: Natriuretic polypeptide receptor (hNpr2) antagonism - Pilot subtype selectivity assay (AID 1347050; calls by dose curve; note: % is set by controls: 0 for no effect and ±100 for the full control effect). A digest of the protocol:
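Pilot selectivity screen against hNpr2: HEK293 cGMP-sensor cells are treated with LOPAC1280 compounds, then with hNppC peptide at 1 nM final. The cGMP-driven luminescence change over 20 min at room temperature is the read-out.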

For test [11], the target named is T1, Tyrosine-protein phosphatase non-receptor type substrate 1 (Homo sapiens) + Leukocyte surface antigen CD47 (Homo sapiens) (UniProt P78324+Q08722). Put plainly: CD47-SIRPalpha protein protein interaction - LANCE assay qHTS validation (AID 1347057; active = well fitted curve in the direction sought with a large enough effect in the signal ratio, with a control signal flat, not every such curve was filed as active; the % refers to the signal ratio; note: series mostly up to about 38 µM; 0% is about no effect). In a few lines:
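First, His-tagged CD47 and Eu-labelled anti-His antibody met the compound for 30 min; next, site-specifically biotinylated SIRPalpha was added for 30 min; finally streptavidin-APC was added before reading the TR-FRET ratio.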
On the technique in general: TR-FRET usually uses a lanthanide donor and a delayed reading to cut background.

Test [12] deals with T1, Tyrosine-protein phosphatase non-receptor type substrate 1 (Homo sapiens) + Leukocyte surface antigen CD47 (Homo sapiens). Put plainly: CD47-SIRPalpha protein protein interaction - HTRF assay qHTS validation (AID 1347058; active = well fitted curve in the direction sought with a large enough effect in the signal ratio, not every such curve was filed as active; the % refers to the signal ratio;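 note: recombinant soluble extracellular CD47 with His tag and biotinylated SIRPalpha domains; series mostly up to about 38 µM; 0% is about no effect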). In a few lines: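 TR-FRET read (Ch1/Ch2 ratio) of soluble extracellular CD47 and Avi-biotinylated SIRPalpha domains in PBS pH 7.4 with 0.05% IGEPAL; 7-point compound titration. Sequential 30 min room-temperature steps; non-biotinylated SIRPalpha as control inhibitor.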

The target is the same in test [13]. Put plainly: CD47-SIRPalpha protein protein interaction - Alpha assay qHTS validation (AID 1347059).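 Note: bead proximity luminescence from CD47 binding SIRPalpha after compound preincubation with SIRPalpha; % is set by controls: 0 for no effect and ±100 for the full control effect.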 A digest of the protocol: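 Binding is measured by AlphaScreen proximity: Ni-NTA acceptor beads capture His-CD47, streptavidin donor beads capture biotin-SIRPalpha. Each of three additions (SIRPalpha with compound, CD47, beads) incubates 30 min at room temperature protected from light.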

In test [14] the target is Parathyroid hormone/parathyroid hormone-related peptide receptor (Homo sapiens) (UniProt Q03431). Put plainly: qHTS for PTHR1 Agonists: Optimization Screen against the NCGC LOPAC library (AID 1347079).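 Note: GloSensor cAMP luminescence in HEK-293 GP2 cells expressing human PTHR1 with IBMX; 0% is about no effect.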 In a few lines: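 Compounds were tested across a qHTS titration. PTHR1-expressing GP2 cells report cAMP rises via GloSensor luminescence after 1 hr compound exposure at 37C with IBMX present.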

Test [15] can be described thus: qHTS of pediatric cancer cell lines to identify multiple opportunities for drug repurposing: Primary screen for TC32 cells (AID 1347089). Note: nearly all actives have a fitted effect of over 60% in size. Note: potency is the fitted concentration of half-maximal effect. In a few lines:
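qHTS, TC32, 48 h drug treatment, CellTiter-Glo luminescence as a proxy for metabolically active cells; primary top concentration 46 µM (MIPE 11-pt, NPC 8-pt); confirmatory 11-pt.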

The nature of test [16]: NS1 protein of Zika virus - qHTS assay to identify small molecule inhibitors in human HEK 293 cells (AID 1347053).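 Note: series mostly up to about 46 µM; plate controls were infected untreated cells for no effect and uninfected cells for full effect; nearly all actives have a fitted effect of over 55% in size.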 A digest of the protocol: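 HEK 293; 20 h pre-culture, 37 C/5% CO2; cpd 1 h pre-infection; ZIKV MR766, MOI = 0.5, 24 h, 37 C; TR-FRET NS1 readout (two anti-NS1 Abs); norm. to no-virus vs infected.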
A short description of test [17]: qHTS of pediatric cancer cell lines to identify multiple opportunities for drug repurposing: Primary screen for DAOY cells (AID 1347090).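 Note: series mostly up to about 46 µM; plate controls were DMSO for no effect and bortezomib for full effect; nearly all actives have a fitted effect of over 55% in size.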 A digest of the protocol:
(§1)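 Cell viability, CellTiter-Glo luminescence; 500-1,000 cells/well, 8- or 11-point titration, 48 h compound exposure at 37 degrees C, 5% CO2. Controls: DMSO neutral, bortezomib 2.3 µM final as positive.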

The nature of test [18]: qHTS of pediatric cancer cell lines to identify multiple opportunities for drug repurposing: Primary screen for SJ-GBM2 cells (AID 1347091).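 Note: plate controls were DMSO neutral control for no effect and bortezomib for full effect.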 A digest of the protocol: as §1
The nature of test [19]: qHTS assay to identify small molecule inhibitors of chordoma cells - UCH-1 (AID 1259355). Note: % is set by controls: 0 for no effect and ±100 for the full control effect; nearly all actives have a fitted effect of over 55% in size. In a few lines:
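Seed 800 cells per well; incubate overnight at 37 C, 5% CO2. Add test compounds (15 concentrations), then the auranofin–topoisomerase-agent combination. Incubate 48hr, add CellTiter-Glo, wait 30min, read luminescence.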

Sequence of Atrial natriuretic peptide receptor 1 (Homo sapiens) (P16066 whole entry, looked up): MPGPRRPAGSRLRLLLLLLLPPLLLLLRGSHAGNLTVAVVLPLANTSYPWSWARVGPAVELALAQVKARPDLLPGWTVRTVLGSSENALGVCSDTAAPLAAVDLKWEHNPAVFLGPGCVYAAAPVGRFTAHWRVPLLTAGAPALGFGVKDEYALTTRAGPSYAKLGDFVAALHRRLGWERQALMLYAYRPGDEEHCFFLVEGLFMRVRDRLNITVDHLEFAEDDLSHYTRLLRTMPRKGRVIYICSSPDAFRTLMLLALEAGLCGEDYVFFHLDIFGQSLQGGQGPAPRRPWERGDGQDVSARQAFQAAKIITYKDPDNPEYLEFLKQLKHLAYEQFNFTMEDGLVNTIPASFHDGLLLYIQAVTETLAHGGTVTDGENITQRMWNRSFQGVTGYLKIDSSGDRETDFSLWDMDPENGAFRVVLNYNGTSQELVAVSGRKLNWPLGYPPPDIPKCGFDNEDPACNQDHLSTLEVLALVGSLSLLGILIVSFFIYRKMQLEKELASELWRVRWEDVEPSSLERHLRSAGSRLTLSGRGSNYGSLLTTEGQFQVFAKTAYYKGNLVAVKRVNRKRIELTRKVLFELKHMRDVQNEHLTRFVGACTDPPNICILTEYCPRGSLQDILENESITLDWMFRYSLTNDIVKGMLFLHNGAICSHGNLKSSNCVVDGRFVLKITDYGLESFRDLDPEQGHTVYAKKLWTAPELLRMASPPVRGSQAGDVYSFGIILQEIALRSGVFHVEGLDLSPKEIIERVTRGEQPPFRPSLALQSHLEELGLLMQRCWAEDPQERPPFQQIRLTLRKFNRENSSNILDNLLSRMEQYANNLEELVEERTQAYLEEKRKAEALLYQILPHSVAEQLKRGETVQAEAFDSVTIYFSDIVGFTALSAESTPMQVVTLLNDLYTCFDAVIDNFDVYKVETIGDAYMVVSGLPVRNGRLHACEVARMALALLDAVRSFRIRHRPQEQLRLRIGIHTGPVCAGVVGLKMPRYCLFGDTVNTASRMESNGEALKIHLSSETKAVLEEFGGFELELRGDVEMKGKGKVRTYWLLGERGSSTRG
Sequence of Atrial natriuretic peptide receptor 2 (Homo sapiens) (P20594 whole entry, looked up): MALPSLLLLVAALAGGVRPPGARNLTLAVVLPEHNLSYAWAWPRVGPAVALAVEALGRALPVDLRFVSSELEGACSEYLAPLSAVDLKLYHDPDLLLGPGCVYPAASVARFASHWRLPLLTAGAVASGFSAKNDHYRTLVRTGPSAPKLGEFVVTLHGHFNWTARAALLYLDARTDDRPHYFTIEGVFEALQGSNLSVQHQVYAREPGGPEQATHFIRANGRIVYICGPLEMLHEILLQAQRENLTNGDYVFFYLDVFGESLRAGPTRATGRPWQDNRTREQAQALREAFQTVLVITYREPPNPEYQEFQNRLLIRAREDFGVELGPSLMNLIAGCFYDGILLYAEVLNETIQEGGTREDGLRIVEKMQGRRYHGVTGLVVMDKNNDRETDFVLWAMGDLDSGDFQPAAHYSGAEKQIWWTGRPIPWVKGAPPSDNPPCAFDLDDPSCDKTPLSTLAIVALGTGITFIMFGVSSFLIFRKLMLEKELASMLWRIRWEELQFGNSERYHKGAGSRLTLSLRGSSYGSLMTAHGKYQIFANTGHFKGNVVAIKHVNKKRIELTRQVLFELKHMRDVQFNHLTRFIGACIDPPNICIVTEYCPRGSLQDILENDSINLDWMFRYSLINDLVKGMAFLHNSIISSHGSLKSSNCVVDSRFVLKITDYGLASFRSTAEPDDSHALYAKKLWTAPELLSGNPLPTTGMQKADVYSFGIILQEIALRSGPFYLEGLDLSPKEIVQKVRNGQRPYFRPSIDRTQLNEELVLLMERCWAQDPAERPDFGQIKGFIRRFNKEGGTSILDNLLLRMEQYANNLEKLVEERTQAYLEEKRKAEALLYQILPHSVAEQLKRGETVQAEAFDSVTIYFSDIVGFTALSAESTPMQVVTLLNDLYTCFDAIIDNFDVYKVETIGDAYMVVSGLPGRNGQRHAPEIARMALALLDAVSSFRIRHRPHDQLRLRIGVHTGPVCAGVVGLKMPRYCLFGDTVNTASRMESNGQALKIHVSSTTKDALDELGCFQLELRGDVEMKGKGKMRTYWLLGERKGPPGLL
Sequence of Parathyroid hormone/parathyroid hormone-related peptide receptor (Homo sapiens) (Q03431 whole entry, looked up): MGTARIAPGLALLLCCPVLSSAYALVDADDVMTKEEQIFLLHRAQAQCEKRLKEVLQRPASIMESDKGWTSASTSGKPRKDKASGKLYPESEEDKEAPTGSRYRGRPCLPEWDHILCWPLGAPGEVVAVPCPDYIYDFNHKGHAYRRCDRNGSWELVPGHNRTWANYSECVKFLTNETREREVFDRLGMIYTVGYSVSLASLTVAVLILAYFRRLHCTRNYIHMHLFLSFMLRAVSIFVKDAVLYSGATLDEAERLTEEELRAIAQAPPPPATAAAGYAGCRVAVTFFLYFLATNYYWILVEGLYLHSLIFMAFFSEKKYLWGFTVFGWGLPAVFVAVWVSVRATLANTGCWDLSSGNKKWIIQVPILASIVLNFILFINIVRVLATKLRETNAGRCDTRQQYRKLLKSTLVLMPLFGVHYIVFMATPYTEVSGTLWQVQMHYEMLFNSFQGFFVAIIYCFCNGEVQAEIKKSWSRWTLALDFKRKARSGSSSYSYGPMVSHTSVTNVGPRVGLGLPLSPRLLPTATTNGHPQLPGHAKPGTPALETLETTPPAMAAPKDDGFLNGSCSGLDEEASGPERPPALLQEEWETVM
T1 sequence (P78324 whole entry, looked up): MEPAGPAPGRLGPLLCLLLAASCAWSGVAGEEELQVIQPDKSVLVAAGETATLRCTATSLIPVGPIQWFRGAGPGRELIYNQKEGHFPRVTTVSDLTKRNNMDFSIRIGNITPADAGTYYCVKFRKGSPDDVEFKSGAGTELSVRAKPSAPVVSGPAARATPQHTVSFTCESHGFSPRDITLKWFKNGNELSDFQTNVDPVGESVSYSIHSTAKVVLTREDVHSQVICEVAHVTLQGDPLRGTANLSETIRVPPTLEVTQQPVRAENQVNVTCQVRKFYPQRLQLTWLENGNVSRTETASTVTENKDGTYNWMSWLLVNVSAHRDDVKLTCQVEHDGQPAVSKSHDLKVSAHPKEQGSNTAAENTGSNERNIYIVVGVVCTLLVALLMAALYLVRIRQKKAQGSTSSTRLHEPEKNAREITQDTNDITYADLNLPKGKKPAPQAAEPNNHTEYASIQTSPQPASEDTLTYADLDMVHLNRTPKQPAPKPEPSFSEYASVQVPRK
T1 sequence (Q08722 whole entry, looked up): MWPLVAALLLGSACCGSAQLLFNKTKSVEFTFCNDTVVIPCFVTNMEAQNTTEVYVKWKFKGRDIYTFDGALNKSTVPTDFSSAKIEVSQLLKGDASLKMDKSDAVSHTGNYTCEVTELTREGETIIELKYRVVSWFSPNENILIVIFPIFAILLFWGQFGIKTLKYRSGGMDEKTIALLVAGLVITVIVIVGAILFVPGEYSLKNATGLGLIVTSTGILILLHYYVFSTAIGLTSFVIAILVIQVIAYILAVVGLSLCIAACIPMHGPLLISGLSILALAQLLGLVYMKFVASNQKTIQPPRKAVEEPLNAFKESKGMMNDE

In the case of `Nc1ncn([C@@H]2O[C@H](CO)[C@@H](O)[C@H]2O)c(=O)n1`, the outcome in test [1], in test [2], in test [6], in test [11], in test [12] and in [14] was inactive. Besides, the Potency entry in [3], in test [8], in test [9], in test [10] and in test [13] was “inactive” throughout. Besides, the Potency is 16.6 µM (active) in test [4], 8.2 µM (active) in test [7] and 11.8 µM (active) in test [15]. The IC50 (viability decrease) in test [5] is 2.35 µM (active).
For `Brc1c(NC2=NCCN2)ccc2nccnc12`, the result in [1], in [2], in test [16], in test [11] and in test [14] was inactive. Also, the Potency result in [3], in [7], in [8], in test [9], in [10] and in [13] was “inactive” each time. For the same molecule, the Potency result in [15], in test [17] and in test [18] was “inactive” each time.
With `CCc1c(C)[nH]c2c1C(=O)C(CN1CCOCC1)CC2` (configuration not stated), the molecule was classed as inactive in test [1], in test [2], in test [16], in test [11], in test [12] and in test [14]. The Potency entry in [3], in [7], in test [8], in [9], in test [10] and in [13] was “inactive” in each case. Further, the Potency result in test [17] and in [18] was “inactive” in each case.
On to `CCOC(=O)C1=C(C)NC(C)=C(C(=O)OC)C1c1cccc([N+](=O)[O-])c1` (configuration not stated), for which the molecule was classed as inactive in [1], in test [2], in test [16], in test [11] and in test [14]. The Potency result in [19], in test [3], in [8], in test [10], in [13] and in [15] was “inactive” throughout. Besides, the Potency result in test [17] and in [18] was “inactive” throughout.
In the case of `COC(=O)C1=C(C)NC(C)=C(C(=O)OCCN(C)Cc2ccccc2)C1c1cccc([N+](=O)[O-])c1` (configuration not stated), the call in [1], in test [2], in test [16] and in test [14] was inactive. Further, the Potency result in test [19], in test [3] and in [15] was “inactive” each time. For the same molecule, the Potency in test [8] is 16.5 µM (active).
Regarding `CC(=O)OC(C)C[N+](C)(C)C` (configuration not stated), the molecule was classed as inactive in test [1], in test [2], in test [16], in [11] and in test [12]. Also, the Potency entry in test [3], in test [7], in test [8], in [9], in test [10] and in [13] was “inactive” throughout. For the same molecule, the Potency result in test [17] and in [18] was “inactive” each time.
On to `CCC(=O)c1ccc2c(c1)N(CCCN(C)C)c1ccccc1S2`, for which the molecule was called inactive in test [1], in test [2], in test [16], in test [11] and in test [14]. Further, the Potency entry in test [19], in test [3], in test [8], in [9], in test [10] and in test [13] was “inactive” throughout. Besides, the Potency entry in [15] and in test [17] was “inactive” each time.
Regarding `CCn1nc(C(=O)O)c(=O)c2cc3c(cc21)OCO3`, the result in [1], in test [2], in test [16], in test [11] and in [14] was inactive. Further, the Potency result in test [19], in [3], in [8], in test [9], in test [10] and in [13] was “inactive” each time. Further, the Potency entry in test [15], in test [17] and in test [18] was “inactive” in each case.
Regarding `CN1CCN(CC(=O)N2c3ccccc3C(=O)Nc3cccnc32)CC1`, the outcome in test [1], in test [2], in [16] and in test [11] was inactive. Also, the Potency entry in test [19], in [3], in test [8], in test [9], in [10] and in test [13] was “inactive” each time. Also, the activity change, negative = cytotoxic is 4.32% [at 4.81 µM] in [15], 1.05% [at 4.84 µM] in test [17] and 3.45% [at 4.84 µM] in [18].
Take `CCN(Cc1ccncc1)C(=O)C(CO)c1ccccc1` (configuration not stated): the molecule was classed as inactive in test [1], in [2], in [16], in [11], in test [12] and in test [14]. Further, the Potency result in test [3], in test [7], in test [8], in [9], in [10] and in test [13] was “inactive” throughout. Also, the Potency entry in [15], in test [17] and in test [18] was “inactive” in each case.
In the case of `CSc1ccc(C(=O)c2[nH]c(=O)[nH]c2C)cc1`, the call in test [1], in test [2] and in test [16] was inactive. In addition, the Potency result in test [19], in test [3], in test [8], in test [9], in [10] and in test [13] was “inactive” throughout. Moreover, the Potency entry in [15], in [17] and in [18] was “inactive” throughout.
As for `CC1=C(C)C(=O)C(CCCCC#CCCCC#CCO)=C(C)C1=O`, the call in test [1], in test [2], in test [16], in test [11] and in test [14] was inactive. The Potency result in [19], in test [3], in [9], in [10], in test [13] and in test [15] was “inactive” throughout. Moreover, the Potency entry in test [17] and in [18] was “inactive” each time.
